M1 ag: human M1 muscarinic receptor agonism; P11229; CHO-K1 hM1, Fluo-8 calcium fluorescence, agonist mode; 0% DMSO, 100% acetylcholine EC100; activation, % at 3 µM; 360,000 compounds, 0.33% hits; AID 588814;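 active means activation above the run's mean compound activation plus 3 SD, cut at about 16% in these data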;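 further: peak over basal fluorescence ratio within a 140 s kinetic read after compound addition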
Target sequence (P11229 whole entry, looked up): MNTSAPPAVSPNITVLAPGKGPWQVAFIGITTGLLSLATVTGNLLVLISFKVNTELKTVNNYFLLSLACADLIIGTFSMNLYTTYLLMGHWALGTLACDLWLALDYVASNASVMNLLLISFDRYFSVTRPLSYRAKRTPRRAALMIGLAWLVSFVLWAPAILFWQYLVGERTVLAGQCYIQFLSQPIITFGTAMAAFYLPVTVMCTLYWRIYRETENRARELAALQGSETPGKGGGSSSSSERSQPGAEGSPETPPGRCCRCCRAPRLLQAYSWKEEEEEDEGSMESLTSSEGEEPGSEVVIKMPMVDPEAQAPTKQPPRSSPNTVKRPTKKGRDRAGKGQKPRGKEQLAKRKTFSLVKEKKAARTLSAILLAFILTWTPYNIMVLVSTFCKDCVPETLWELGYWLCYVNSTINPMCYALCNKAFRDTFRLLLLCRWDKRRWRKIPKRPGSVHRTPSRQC
CHO-K1 Ca ag: counter-screen for M1 agonists: effect in parental CHO-K1 cells; Fluo-8 calcium fluorescence; scaled to maximal ATP response, vehicle zero; 360,000 compounds, 0.48% hits; activation, % at 3 µM; in the data active means activation above about 15%;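 further: untransfected CHO-K1 host cells lacking M1 receptor as counterscreen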
CHO-K1 Ca PAM: M1 PAM counterscreen hit in parental CHO-K1 cells; activation, % at 3 µM; AID 602247; 360,000 compounds, 0.02% hits; ATP EC20, Fluo-8 calcium fluorescence; 0% at ATP EC20, 100% at ATP max;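 active means activation above the run cutoff, the mean activation of all test compounds plus 3 SD, cut at about 40% in these data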;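 further: peak over basal fluorescence ratio in a 140 s read after ATP addition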
CHRM1 antagonist: human CHRM1 antagonism | 360,000 compounds, 1.3% hits | CHO-K1 hM1, Fluo-8 calcium fluorescence, ACh EC80 antagonist | AID 588852 | inhibition, % at 3 µM | P11229;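 active means percent inhibition above its own plate's cutoff, namely the mean of that plate's compound wells plus 3 SD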;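 further: peak over basal fluorescence ratio during 140 s after agonist addition; 0% = ACh EC80 plus DMSO and 100% = DMSO alone without agonist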
M1 PAM: potentiates human M1 receptor response to acetylcholine | P11229 | CHO-K1 hM1, Fluo-8 calcium fluorescence, ACh EC20; 0% = ACh EC20, 100% = maximal ACh | activation, % at 3 µM | 360,000 compounds, 0.088% hits | AID 588819; in the data active means activation above about 19%, passing the limit was not always enough
CHO-K1 Ca antag: M1 antagonist counterscreen hit in parental CHO-K1 cells. ATP-induced calcium, Fluo-8 fluorescence. inhibition, % at 3 µM. 360,000 compounds, 0.6% hits. AID 602250;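 active means inhibition above a per-plate cutoff, the plate's mean sample inhibition plus 3 SD, cut at about 24% in these data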;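 further: 0% = DMSO plus EC80 ATP and 100% = DMSO alone without ATP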
* hit, by the source's call. Hits are enriched below; roughly 2.3% of the tested compounds scored in any of these assays.

SMILES	M1 ag	CHO-K1 Ca ag	CHO-K1 Ca PAM	CHRM1 antagonist	M1 PAM	CHO-K1 Ca antag
COC(=O)N1CCN(c2ccc(Cl)c(Cl)c2)CC1	-1.5	8.3	7.2	10.2	-5.2	7.0
O=C(c1ccccc1)c1ccc(OCCCN2CCCCC2)cc1	-6.1	0.3	10.7	34.0*	-21.4	-6.1
COc1ccc(C(=O)NCC(c2ccccc2)c2ccccc2)cc1S(=O)(=O)N1CCOCC1	-5.4	0.0	-7.0	-6.8	3.0	5.0
Cc1ccccc1OC(=O)c1cccnc1	-1.1	1.6	13.9	-9.8	5.9	-11.2
C[C@H](CO)N1C[C@H](C)[C@@H](CN(C)S(=O)(=O)c2ccccc2)Oc2ccc(NC(=O)CCN3CCOCC3)cc2C1=O	-11.9	-0.5	-3.6	34.8*	-33.2	1.7
CCCCNC(=O)C1Cc2cc(S(=O)(=O)N3CCCCC3)ccc2N1C(C)=O (centres undefined)	-3.2	0.5	-17.4	-1.2	3.4	-14.5
CCOC(=O)c1c(C)[nH]c(C)c1S(=O)(=O)NCCN1CCN(c2ccccc2F)CC1	-9.6	-0.7	17.9	-7.8	6.7	-21.6
N#C/C(=C\Nc1ccc2cn[nH]c2c1)c1nc(-c2ccccc2)cs1	-3.3	0.2	14.7	-1.7	3.2	-3.2
CS(=O)(=O)Nc1ccc(C2=NN(C(=O)CCCC(=O)O)C(c3cccs3)C2)cc1 (centres undefined)	-3.4	0.1	-2.3	-5.0	4.0	-4.3
O=C(c1cc([N+](=O)[O-])ccc1N1CCOCC1)N1CCN(S(=O)(=O)c2ccc(F)cc2)CC1	-2.2	0.3	-23.0	27.9*	-9.1	3.7
CCc1sc(C(=O)Nc2ncccc2C)cc1C	-2.1	0.2	6.5	-9.8	9.5	-6.1
CCC[C@@H](CN1CCC[C@H]1CN1C(N)=NC[C@@H]1Cc1ccccc1)N1C[C@@H](Cc2ccccc2)N(CCCC2CCCC2)C1=N	-10.2	1.3	17.1	33.0	-32.0	-14.4
COc1ccc(N(C)S(=O)(=O)c2cccc(C(=O)OCC(=O)Nc3cc(C)ccc3OC)c2)cc1	0.7	8.4	7.1	36.2*	-20.0	6.0
CCN(CC(=O)Nc1ccc(OC)cc1)C(=O)c1ccc(NS(=O)(=O)c2ccc(C(C)=O)cc2)cc1	-0.4	0.2	0.5	-10.4	12.6	1.3
O=C(CCNC(=O)c1ccco1)NC(Cc1c[nH]c2ccccc12)C(=O)O (centres undefined)	-1.0	0.0	2.5	-9.3	8.0	-9.9
Oc1[nH]c2ccccc2c1/C=N/N1CCCCC1	31.9*	0.9	28.0	22.0	-12.5	-10.9
O=C1CC(N(O)c2ccccc2)C(=O)N1c1cc(Cl)cc(Cl)c1 (centres undefined)	26.8*	1.1	16.4	-8.1	5.1	-4.0
COc1ccccc1C(=O)C1CCCN(Cc2cccc(OCCO)c2)C1 (centres undefined)	-8.4	-0.4	-4.2	-3.2	-8.0	14.1
COc1ccc2c(c1)OC[C@H]1[C@H]2N2C(=O)c3cc(Cl)ccc3NC(=O)[C@@]2(C)[C@H]1c1ccccc1	-7.7	1.5	19.4	24.6	-15.5	-14.8
CC1Cc2nc(SCC(=O)NCc3ccccc3)n(Cc3ccccc3)c(=O)c2S1 (centres undefined)	-10.5	1.3	7.2	53.2*	-28.6	6.0
Cc1ccc(NC(=O)CSC2=C(C#N)C(c3ccco3)CC(=O)N2)cc1 (centres undefined)	0.8	1.2	1.9	-1.6	7.0	19.4
O=c1c2ccccc2nc(SCc2cccc(F)c2)n1-c1cccc(S(=O)(=O)N2CCCC2)c1	-4.6	-0.2	-15.0	8.6	-7.1	26.8*
Oc1ccccc1/C=N/N1CCCCC1	31.1*	-0.3	0.8	5.0	-4.9	-3.1
O=S1(=O)C=C[C@H](COCc2ccccc2)N1	-5.0	0.2	8.6	3.0	8.8	13.8
O=C(CC(=O)N/N=C/c1cccs1)NCc1ccccc1	-6.9	15.7*	0.7	6.6	3.8	6.8
Cc1noc(C)c1NC(=O)N(C)C[C@H]1OCCCC[C@@H](C)Oc2ccc(NC(=O)c3ccccc3)cc2C(=O)N([C@H](C)CO)C[C@@H]1C	17.0*	-0.2	-6.5	5.8	-13.7	5.5

Screens as filed in PubChem BioAssay.
